In the library only some 15% were active in any assay of this set; here they are far more common.
Gal4-VP16 FLuc = VP16 counterscreen qHTS for inhibitors of ROR gamma transcriptional activity. Drosophila S2 Gal4-VP16 UAS-luciferase, luminescence, 20 h. Potency, µM (top dose mostly 53.6 µM), for inactives: at the top dose activity, negative = inhibition, actives largely listed as inhibitors. 3.5% of 310,000 active. AID 2546, 2010;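 note: Gal4-VP16 expression switched on by copper sulfate through the metallothionein promoter; nearly all actives have a fitted effect of over 50% in size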
ELG1 DNA repair = qHTS screen for small molecules that inhibit ELG1-dependent DNA repair in human embryonic kidney (HEK293T) cells expressing luciferase-tagged ELG1 | HEK293T ELG1-luciferase reporter, luminescence, 16 h; DNA damage induced by 5-fluorouridine | Potency, µM (series often up to 46.1 µM), for the others: at the highest dose activity change, negative = inhibition, actives largely listed as inhibitors | 2.3% of 330,000 active; note: nearly all actives have a fitted effect of over 55% in size
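Quantitative HTS, concentration-response format. 2,000 cells/well co-treated with 5-fluorouridine and compound, 16 hr in 5% CO2 at 37 °C; ONE-Glo luminescence read after 30 min.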
DT40 TDP1 CPT = qHTS for Inhibitors of human tyrosyl-DNA phosphodiesterase 1 (TDP1): qHTS in cells in presence of CPT; chicken DT40 Tdp1-/-;hTDP1 cells + 20 nM CPT, ATP luminescence, 48 h; Potency, µM (top dose mostly 46.2 µM), for inactives: at the top dose activity change, negative = growth inhibition, actives largely listed as inhibitors; 12% of 420,000 active; note: nearly all actives have a fitted effect of over 55% in size
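Cell growth measured by CellTiter-Glo luminescence after a minimum 48 h, 37 C compound exposure with 20 nM CPT in Tdp1-knockout DT40 cells stably expressing hTDP1, seeded 400/well; qHTS titration format.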
TDP1 cell noCPT = qHTS for Inhibitors of human tyrosyl-DNA phosphodiesterase 1 (TDP1): qHTS in cells in absence of CPT. DT40 Tdp1-/- hTDP1 cells, no CPT, ATP luminescence, 48 h. Potency, µM (top dose mostly 46.2 µM), for the others: at the highest dose activity change, negative = growth inhibition, usual class: inhibitors. 15% of 420,000 active. AID 686978, 2013; note: nearly all actives have a fitted effect of over 55% in size
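Chicken DT40 Tdp1-/- cells complemented with human TDP1, screened without camptothecin (DMSO vehicle only), 400 cells/well. Compounds pin-transferred, cells incubated at 37 °C for at least 48 hr. Growth read as ATP-dependent luminescence (CellTiter-Glo, 30 min at RT).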
RORg inh = qHTS for inhibitors of ROR gamma transcriptional activity; 5.4% of 310,000 active; Potency, µM (highest dose often 53.6 µM), for inactives: at the highest dose activity change, negative = inhibition, hits mostly inhibitors; Drosophila S2 Gal4-RORgamma UAS-luciferase reporter, 20 h; Nuclear receptor ROR-gamma (Mus musculus), P51450; note: nearly all actives have a fitted effect of over 60% in size
Target sequence (P51450 whole entry, looked up, the tested form may be a part): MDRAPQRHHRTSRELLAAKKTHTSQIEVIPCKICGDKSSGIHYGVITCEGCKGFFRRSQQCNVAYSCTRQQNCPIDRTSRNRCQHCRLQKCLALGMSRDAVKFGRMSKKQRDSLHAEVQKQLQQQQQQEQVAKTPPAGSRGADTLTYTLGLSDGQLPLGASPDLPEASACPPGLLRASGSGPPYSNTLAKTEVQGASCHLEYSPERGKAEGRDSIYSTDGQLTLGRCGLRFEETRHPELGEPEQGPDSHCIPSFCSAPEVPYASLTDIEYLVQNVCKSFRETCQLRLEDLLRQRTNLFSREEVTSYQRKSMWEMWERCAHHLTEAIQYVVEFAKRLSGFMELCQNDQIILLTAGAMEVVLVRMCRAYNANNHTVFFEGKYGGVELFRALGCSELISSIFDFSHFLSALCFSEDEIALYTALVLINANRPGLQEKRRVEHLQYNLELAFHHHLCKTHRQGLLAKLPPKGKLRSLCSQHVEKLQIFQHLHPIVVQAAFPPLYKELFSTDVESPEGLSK
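Luciferase reporter read in Schneider cells carrying Gal4-RORγ (mouse) and UAS-Photinus luciferase; cells given compound 1 h before 700 uM copper sulfate induction, then incubated 20 h at ambient temperature.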
ALOX12 inh = Primary qHTS assay for inhibitors of human arachidonate 12S-lipoxygenase (ALOX12): Round 2. AID 1671190, 2021. Potency, µM (titrated, usually from 108 µM), for inactives: top-dose activity change, negative = inhibition, hits mostly inhibitors. 1.1% of 580,000 active. purified 12hLO, xylenol orange hydroperoxide absorbance. Polyunsaturated fatty acid lipoxygenase ALOX12 (Homo sapiens), P18054
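Hydroperoxide product was detected by ferrous iron/xylenol orange as the 573 to 405 nm absorbance ratio. Arachidonic acid at 40 uM (final) was turned over for 30 min at room temperature by 150 nM human 12hLO, pH 7.0 Hepes buffer, after 15 min compound preincubation.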
* marks the source's active call; other numbers are inactive results; u = inconclusive; x = no result shown; [ ] = another dose, or the depositor's remark. Calls come from the whole dose curve; as a rule, active = well fitted curve in the direction sought with a large enough effect; inconclusive = small, poorly fitted or top-dose-only effect, or another doubt; inactive = no such curve, though single readings can be large; an effect the other way counts as inactive or inconclusive. % is set by controls: 0 for no effect and ±100 for the full control effect; potency is the fitted concentration of half-maximal effect.

SMILES	Gal4-VP16 FLuc	ELG1 DNA repair	DT40 TDP1 CPT	TDP1 cell noCPT	RORg inh	ALOX12 inh
CC1(C)CC(=O)C(C(C#Cc2ccccc2)C2=C(O)CC(C)(C)CC2=O)=C(O)C1	-63%	20%	6.5µM*	9.2µM*	u	u
O=C(CCS(=O)(=O)c1nc(-c2ccc3c(c2)OCO3)cc(C(F)(F)F)n1)Nc1ccc(F)cc1F	x	x	u	21µM*	x	u
COc1ccc(CNC(=O)c2cc3cccc4c3n2CC(C)S4)cc1OC (centres undefined)	x	x	u	23µM*	x	u
COc1ccccc1N1CCN(/N=C/c2ccc(O)c(O)c2)CC1	-9%	23%	18µM*	9.2µM*	-30%	u
O=C(NNc1ncnc2sccc12)c1ccc(Cl)cc1	u	u	13µM*	9.2µM*	u	455%
O=C(c1cccc(N2C(=O)C3CC=CCC3C2=O)c1)N1CCCc2ccccc21 (centres undefined)	2%	u	u	1.5µM*	18%	u
COC(=O)C1=CN(c2ccc(Oc3ccccc3)cc2)C(N)=C(C#N)C1c1ccc(-c2ccccc2)cc1 (centres undefined)	x	x	u	u	x	-24%
CC1(C)CC(CCNS(=O)(=O)c2ccccc2)(c2ccccc2)CCO1 (centres undefined)	u	-4%	u	u	23%	u
CCN(Cc1ccccc1)S(=O)(=O)c1cc(C(=O)NC2CCCCCC2)ccc1OC	-15%	u	23µM*	u	5%	18%
CN1C(=O)CC(NNC(=O)c2ccccc2)C1=O (centres undefined)	-3%	0%	-2%	-21%	-1%	u
Cc1cccc(OCC2(CNS(=O)(=O)c3ccc(Cl)cc3)C[C@@H](O)[C@@H](O)C2)n1 (some centres undefined)	x	x	x	x	x	38%[176 µM]
O=C(c1ccoc1)N1CCC(N2C(=O)C(O)C23CCCCC3)CC1 (centres undefined)	x	x	x	x	x	20%
O=C(NCc1nc2ccccc2[nH]1)C1=C[C@@H](c2ccc(Br)cc2)C[C@@H](OCc2ccc(CO)cc2)O1	9%	0%	9.2µM*	18µM*	-31%	-3%
CC(C)N(CCO)Cc1nc(N2CCOCC2)c2cc(Cl)ccc2n1	x	x	u	21µM*	x	u
O=C(N/N=C/C(Cl)=C/c1ccccc1)c1ccccn1	u	u	u	u	u	6%
CC(NC(=O)c1cc2c(=O)n(C)c3ccccc3c2n1C)c1ccc2c(c1)OCCO2 (centres undefined)	x	x	29µM*	13µM*	x	1%[57.4 µM]
CC(SCc1cccc(C#N)c1)C(=O)NC(C)(C)C (centres undefined)	x	x	x	x	x	7%
CCCCc1ccc(C(=O)NCc2ccccn2)cc1	x	x	x	x	x	52%
CCn1c(=O)n(CC)c2cc(N3CCCC3)c(NC(=O)Nc3cc(C)cc(C)c3)cc21	x	x	21µM*	18µM*	x	-22%
O=C(NC(=S)NNC(=O)c1cnccn1)c1ccc(F)cc1	-6%	5.2µM*	3.3µM*	5.2µM*	-35%	u
CCCC[C@@H](C)/C=C(C)/C=C(\C)C(=O)NC1=C[C@@](O)(/C=C/C=C/C=C/C(=O)NC2=C(O)CCC2=O)[C@@H]2O[C@@H]2C1=O	1.3µM*	x	x	x	0.45µM*	x
CCOc1ccc(/C=C/C(=O)c2ccc(Cl)cc2)cc1	x	x	x	x	x	2%
O=C(O)c1ccc(CN2CCC3(CC2)CC(C(=O)O)N(C(=O)C2CC2)C3)cc1 (centres undefined)	x	x	x	x	x	2%
COc1cc(C2CC(=O)N(c3ccc(C)cc3)C(=O)C2)cc(OC)c1OC	6%	11%	1.8µM*	1.8µM*	-4%	0%
